Assay [1] can be described thus: stimulators of nuclear beta-catenin in C2C12, primary screen, imaging, WNT3A-conditioned medium, mouse C2C12, NPC library (AID 1117326; in the data active = nuclear beta-catenin stimulation mostly above about 4.2%, no sharp cut-off; inactive = mostly below about 10%; note: reference of the scale not given here). Conditions: stronger effect = higher value.
Assay [2] in a line: stimulators of insulin release from INS-1E, primary screen, cell-based, 5 mM glucose, NPC library (AID 1117329;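 active = compound raises insulin release from rat beta cells at 5 mM glucose, no numeric limit stated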; note: reference of the scale not given here). The conditions noted are these: rat INS-1E insulin secretion, at 10 µM, stronger effect = higher value.
Assay [3] can be described thus: growth inhibition of GSK3B-pretreated HCT116 cells – cell-based, CellTiter-Glo, 0.2 to 20 µM (AID 1117336;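 active = compounds lowering colon cancer cell viability after pretreatment blocking the GSK3B kinase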). The conditions noted are these: HCT116 viability after GSK3B inhibitor, at 20 µM, stronger effect = higher value. (In general: Cellular ATP, detected with luciferase, serves as a proxy for viable cell number.)
Assay [4] in a line: inhibition of endothelial tube formation, primary screen, imaging, VEGF stimulated, CD31 staining, tube area, NPC library (AID 1117340;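 active = compound that reduces growth-factor-driven endothelial tube area in a mixed cell culture, no cutoff stated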). Conditions: VEGF-stimulated ADSC/ECFC co-culture, at 10 µM, stronger effect = higher value.
Assay [5] can be described thus: glucagon-like peptide 1 release enhancers, primary assay, NCI-H716 cell line, NPC library (AID 1117341). Note: reference of the scale not given here. Conditions: NCI-H716 cells, at 10 µM, stronger effect = higher value.
The nature of assay [6]: HCT116 colon cancer cell growth inhibition, primary screen, CellTiter-Glo luminescence, NPC library (AID 1117342;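 active = compounds that lower survival of HCT116 colon cancer cells in the luminescence readout, no numeric limit stated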). Conditions: at 20 µM (top of the series).
A short description of assay [7]: CellTiter-Glo luminescent readout of SW480 viability loss, NPC library primary (AID 1117343;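 active = compounds that lower viability of the colon cancer cells in the luminescence readout, with no numeric limit stated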). Conditions: CellTiter-Glo luminescence; at 20 µM (top of the series).
Assay [8] in a line: decreased DLD-1 cellular survival, CellTiter-Glo luminescent readout, NPC compound collection, primary HTS (AID 1117346;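 active = compounds that lower survival of DLD-1 colon cancer cells in the luminescence readout, no cutoff given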). Conditions: DLD-1 viability, CellTiter-Glo luminescence; at 20 µM (top of the series).

The structures appear in SMILES notation. Calls of active or inactive are those of the source.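 Rule for the calls, unless noted: active = compound raises GLP1 secretion from the human gut endocrine cells, with no numeric limit stated; inactive = the rest.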

As for `CC/C=C(\C(=O)N[C@@H]1C(=O)N2C(C(=O)OCOC(=O)C(C)(C)C)=C(COC(N)=O)CS[C@H]12)c1csc(N)n1`, the nuclear beta-catenin stimulation in assay [1] (at 10 µM) is -1% (inactive); in assay [1] (stimulation, at 2 µM), -0.1%. Besides, in assay [2], the insulin secretion stimulation is 1.85% (inactive). In addition, the viability decrease in assay [3] was -5.5% (inactive). Further, the tube area decrease in assay [4] is -9.6% (inactive). For the same molecule, the GLP1 secretion stimulation in assay [5] was -0.1% (inactive). Further, the inhibition of viability in assay [6] is -6.4% (inactive). Also, the viability decrease (inhibition) in assay [7] was -3.4% (inactive); in assay [8], -17.7% (inactive).

As to `CCN(CC)CC(=O)Nc1c(C)cccc1C(=O)OC`, the nuclear beta-catenin stimulation in assay [1] (at 10 µM) is 0% (inactive); in assay [1] (stimulation, at 2 µM), 0.3%. In addition, the insulin secretion stimulation in assay [2] is 0.7% (inactive). The viability decrease in assay [3] was -3% (inactive). Further, the tube area decrease in assay [4] is 27.1% (inactive). The GLP1 secretion stimulation in assay [5] was 4.8% (inactive). Besides, the inhibition of viability in assay [6] was -7.9% (inactive). The viability decrease (inhibition) is -13.2% (inactive) in assay [7] and -17.2% (inactive) in assay [8].

As to `CC1(C)S[C@@H]2[C@H](NC(=O)C(C(=O)Oc3ccc4c(c3)CCC4)c3ccccc3)C(=O)N2[C@H]1C(=O)O` (some centres undefined), the nuclear beta-catenin stimulation in assay [1] (at 10 µM) is 1% (inactive); in assay [1] (stimulation, at 2 µM), 0.4%. In addition, the insulin secretion stimulation in assay [2] is 4.4% (inactive). In addition, the viability decrease in assay [3] is -7.7% (inactive). Further, in assay [4], the tube area decrease is -2.6% (inactive). The GLP1 secretion stimulation in assay [5] was -0.3% (inactive). The inhibition of viability in assay [6] is 1.5% (inactive). For the same molecule, the viability decrease (inhibition) in assay [7] was 86% (active); in assay [8] it was -6.9% (inactive).

Turning to `C[C@H](CCC(=O)O)[C@H]1CC[C@H]2[C@H]3[C@@H](CC[C@]12C)[C@@]1(C)CC[C@@H](O)C[C@H]1C[C@@H]3O`, the nuclear beta-catenin stimulation was -1.6% (inactive) in assay [1] (at 10 µM) and 0.2% in assay [1] (stimulation, at 2 µM). Also, in assay [2], the insulin secretion stimulation is 1% (inactive). Also, the viability decrease in assay [3] is -8.5% (inactive). The tube area decrease in assay [4] was -26.9% (inactive). Further, in assay [5], the GLP1 secretion stimulation is -1.3% (inactive). Also, the inhibition of viability in assay [6] is 7.3% (inactive). The viability decrease (inhibition) in assay [7] is 6.1% (inactive); in assay [8] it was -6.8% (inactive).

`CCCCCCCCCCCCOCCOCCOCCOCCOCCOCCOCCOCCOCCO`: the nuclear beta-catenin stimulation in assay [1] (at 10 µM) is 3.9% (inactive); in assay [1] (stimulation, at 2 µM) it was 1.9%. Besides, the insulin secretion stimulation in assay [2] was 0.8% (inactive). Also, the viability decrease in assay [3] was 78.1% (active). In assay [4], the tube area decrease was 47.8% (active). Also, the GLP1 secretion stimulation in assay [5] is 33.5% (active). The inhibition of viability in assay [6] was 96.8% (active). The viability decrease (inhibition) was 124% (active) in assay [7] and 104% (active) in assay [8].

Turning to `CCN1C(=O)c2ccccc2C1Nc1ccc(OCCN2CCCCC2)cc1` (centres undefined), the nuclear beta-catenin stimulation was 0.7% (inactive) in assay [1] (at 10 µM) and 0.3% in assay [1] (stimulation, at 2 µM). For the same molecule, the insulin secretion stimulation in assay [2] is 18.5% (inactive). Also, the viability decrease in assay [3] was 10.5% (inactive). Besides, the tube area decrease in assay [4] was 14.2% (inactive). Moreover, the GLP1 secretion stimulation in assay [5] is 7.7% (inactive). Besides, the inhibition of viability in assay [6] is 47.4% (inactive). For the same molecule, the viability decrease (inhibition) in assay [7] is 13.4% (inactive); in assay [8], -3.1% (inactive).

As for `CCCCCC1Nc2cc(C(F)(F)F)c(S(N)(=O)=O)cc2S(=O)(=O)N1` (centres undefined), the nuclear beta-catenin stimulation in assay [1] (at 10 µM) was 0.5% (inactive); in assay [1] (stimulation, at 2 µM), -0.2%. The insulin secretion stimulation in assay [2] was 2% (inactive). The viability decrease in assay [3] was 13.4% (inactive). For the same molecule, the tube area decrease in assay [4] is 9.2% (inactive). Moreover, in assay [5], the GLP1 secretion stimulation is -0.1% (inactive). Further, the inhibition of viability in assay [6] was 43% (inactive). The viability decrease (inhibition) in assay [7] is 0.7% (inactive); in assay [8] it was 31.7% (inactive).

On to `O=C(O)[C@@H]1C(=CCO)O[C@@H]2CC(=O)N12`, for which the nuclear beta-catenin stimulation in assay [1] (at 10 µM) was 1.3% (inactive); in assay [1] (stimulation, at 2 µM), 0.6%. The insulin secretion stimulation in assay [2] is 2.2% (inactive). In addition, the viability decrease in assay [3] was 16.4% (inactive). In assay [4], the tube area decrease is 0.5% (inactive). The GLP1 secretion stimulation in assay [5] is -1.2% (inactive). In assay [6], the inhibition of viability is 18.5% (inactive). In addition, the viability decrease (inhibition) in assay [7] is 26% (inactive); in assay [8], -7.7% (inactive).

In the case of `COc1ccc(C(=O)N2CCN(CC(=O)N3CCOCC3)CC2)cc1`, the nuclear beta-catenin stimulation was 0.8% (inactive) in assay [1] (at 10 µM) and 5.2% in assay [1] (stimulation, at 2 µM). For the same molecule, the insulin secretion stimulation in assay [2] is 3.1% (inactive). For the same molecule, the viability decrease in assay [3] was 6.4% (inactive). In addition, in assay [4], the tube area decrease is 2.1% (inactive). In assay [5], the GLP1 secretion stimulation was 0.6% (inactive). For the same molecule, the inhibition of viability in assay [6] is 4.3% (inactive). Also, the viability decrease (inhibition) in assay [7] was -11.3% (inactive); in assay [8], 3.3% (inactive).

In the case of `CCOC(=O)NNc1ccc(N(CC)CC(C)O)nn1` (centres undefined), the nuclear beta-catenin stimulation in assay [1] (at 10 µM) was -1.1% (inactive); in assay [1] (stimulation, at 2 µM), 0.1%. Further, the insulin secretion stimulation in assay [2] was 0.3% (inactive). Further, the viability decrease in assay [3] was -1% (inactive). In assay [4], the tube area decrease was -17.2% (inactive). Moreover, in assay [5], the GLP1 secretion stimulation is 1.1% (inactive). Further, the inhibition of viability in assay [6] was 6.1% (inactive). The results for the viability decrease (inhibition) in assay [7] and in assay [8] were 2.6% (inactive) and 1% (inactive), respectively.

Take `O=C1CCC(=O)N1CO`: the nuclear beta-catenin stimulation in assay [1] (at 10 µM) was -2.4% (inactive); in assay [1] (stimulation, at 2 µM), -0.7%. In addition, the insulin secretion stimulation in assay [2] is 3.1% (inactive). Moreover, in assay [3], the viability decrease is -0.6% (inactive). Further, the tube area decrease in assay [4] was -5.1% (inactive). Moreover, the GLP1 secretion stimulation in assay [5] is -1.4% (inactive). Further, the inhibition of viability in assay [6] was 1.8% (inactive). The viability decrease (inhibition) in assay [7] is 9.6% (inactive); in assay [8] it was -2.7% (inactive).

As to `N#CCC(=O)NN`, the nuclear beta-catenin stimulation in assay [1] (at 10 µM) was 0.4% (inactive); in assay [1] (stimulation, at 2 µM), 2.7%. Besides, the insulin secretion stimulation in assay [2] was -0.7% (inactive). The viability decrease in assay [3] is 4.45% (inactive). Moreover, in assay [4], the tube area decrease was 0.1% (inactive). Moreover, the GLP1 secretion stimulation in assay [5] is -0.8% (inactive). In addition, the inhibition of viability in assay [6] is 1.9% (inactive). The viability decrease (inhibition) in assay [7] was 13.4% (inactive); in assay [8], 4.5% (inactive).

As to `CN=C(N)NC(=O)Nc1c(C)cccc1C`, the nuclear beta-catenin stimulation is -1.8% (inactive) in assay [1] (at 10 µM) and -0.4% in assay [1] (stimulation, at 2 µM). The insulin secretion stimulation in assay [2] is -1.2% (inactive). In assay [3], the viability decrease was -12.4% (inactive). In assay [4], the tube area decrease was -1.8% (inactive). For the same molecule, the GLP1 secretion stimulation in assay [5] was -0.6% (inactive). Also, the inhibition of viability in assay [6] is 11.3% (inactive). Moreover, the viability decrease (inhibition) in assay [7] was -1.5% (active); in assay [8], -0.9% (inactive).

Regarding `CC[C@@H]([C@H](C)O)n1ncn(-c2ccc(N3CCN(c4ccc(OC[C@@H]5CO[C@@](Cn6cncn6)(c6ccc(F)cc6F)C5)cc4)CC3)cc2)c1=O`, the nuclear beta-catenin stimulation is 51.6% (active) in assay [1] (at 10 µM) and 8.2% in assay [1] (stimulation, at 2 µM). In addition, the insulin secretion stimulation in assay [2] was 1.4% (inactive). In assay [3], the viability decrease is 11.8% (inactive). The tube area decrease in assay [4] is 97.9% (active). The GLP1 secretion stimulation in assay [5] is 4.8% (inactive). For the same molecule, the inhibition of viability in assay [6] was 77.7% (active). In addition, the viability decrease (inhibition) was 83.8% (active) in assay [7] and 24.1% (inactive) in assay [8].

As to `Cc1ccc(C(C)C)c(O)c1`, the nuclear beta-catenin stimulation in assay [1] (at 10 µM) was 0.6% (inactive); in assay [1] (stimulation, at 2 µM) it was 0.8%. Also, the insulin secretion stimulation in assay [2] was -3.2% (inactive). Further, in assay [3], the viability decrease is -0.65% (inactive). The tube area decrease in assay [4] is 15.5% (inactive). The GLP1 secretion stimulation in assay [5] is -0.9% (inactive). In assay [6], the inhibition of viability is -2.9% (inactive). The viability decrease (inhibition) in assay [7] is 74.8% (active); in assay [8] it was 1.9% (inactive).

Take `NC(=O)C(=O)N/N=C/c1ccc([N+](=O)[O-])o1`: the nuclear beta-catenin stimulation in assay [1] (at 10 µM) is 4.5% (inactive); in assay [1] (stimulation, at 2 µM), 1.5%. Besides, the insulin secretion stimulation in assay [2] is -3.3% (inactive). For the same molecule, in assay [3], the viability decrease was 17.6% (inactive). The tube area decrease in assay [4] was 28.8% (inactive). Moreover, in assay [5], the GLP1 secretion stimulation is -1.5% (inactive). In addition, the inhibition of viability in assay [6] is 0.3% (inactive). Also, the viability decrease (inhibition) in assay [7] is 89.2% (active); in assay [8], 23.6% (inactive).

The record behind these values is PubChem BioAssay.
